The values that follow come from PubChem BioAssay.

Values without a mark were called inactive. For some of these results: Measured potencies and affinities stand elsewhere. Activity calls are given as the source filed them. Unless noted, how the calls were made is not given here.

The nature of assay [1]: antimalarial activity against Dd2 strain (AID 2302;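 active means growth inhibition above 50% at the single 2 µM test dose, taken to imply half-maximal potency below 2 µM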;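 further: 0% = DMSO untreated growth and 100% = chloroquine plus artemisinin killed control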). The note with it: P. falciparum Dd2 in RBCs, LDH growth readout, 72 h; at 2 µM; active compounds read high.
A short description of assay [2]: human hepatoma cell viability loss – ATP luminescence, cytotoxicity control for P. falciparum antimalarial project, primary screen (AID 2303;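 active means inhibition above 50%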;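 further: 0% = DMSO wells and 100% = digitonin-killed cells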). The note with it: HepG2 viability, 24-48 h, at 10 µM, active compounds read high.
Assay [3] addresses L-lactate dehydrogenase (Plasmodium falciparum (isolate CDC / Honduras)) (UniProt Q27743). The assay is described as follows: PfLDH activity inhibition – cell lysate, 3D7 strain, counter-screen for P. falciparum growth inhibition project (AID 2304).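 Further: 0% = vehicle and 100% = reference inhibitor.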 The note with it: P. falciparum 3D7 crude extract, LDH APAD/NBT absorbance; at 2 µM; active compounds read high. (Counterscreens check selectivity or assay interference.)

A short description of assay [4]: inhibition of 3D7 malaria parasite growth – strain 3D7 (AID 2306).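 Further: 0% = DMSO wells and 100% = chloroquine plus artemisinin control wells.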 The note with it: P. falciparum 3D7 erythrocytic growth, LDH absorbance, 72 h; at 2 µM; active compounds read high.
Assay [5] deals with Calcium-dependent protein kinase 1 (Plasmodium falciparum (isolate 3D7)) (UniProt P62344). As to the kind of experiment: PfCDPK1 kinase inhibitors, biochemical, TCAMS library (AID 1159585; cut-off not given, nearly all actives have IC50 up to about 0.98 µM;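 further: inhibitors leave more ATP so luminescence rises with inhibition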). The note with it: recombinant PfCDPK1, Kinase-Glo ATP depletion luminescence. (In general: In Kinase-Glo more light means more ATP remaining.)
Assay [6] addresses Plasmodium falciparum protein kinase 6 (PK6, PF3D7_1337100) (UniProt Q8IDW1). The assay is described as follows: PfPK6 kinase inhibitors, biochemical, TCAMS library (AID 1159586). The note with it: recombinant PfPK6, Kinase-Glo ATP depletion luminescence.
In assay [7] the target is Protein kinase 7 (PK7), Plasmodium falciparum 3D7 (PF3D7_0213400) (UniProt Q7YTF7). The assay is described as follows: inhibition of Plasmodium PK7 catalytic activity – biochemical, TCAMS antimalarial set, Kinase-Glo luminescence (AID 1159587). The note with it: recombinant PfPK7, Kinase-Glo ATP depletion luminescence.
The target in assay [8] is Calcium-dependent protein kinase 4 (Plasmodium falciparum (isolate 3D7)) (UniProt Q8IBS5). As to the kind of experiment: PfCDPK4 kinase inhibitors, biochemical, TCAMS library (AID 1159588; cut-off not given, nearly all actives have IC50 up to about 0.91 µM). The note with it: recombinant PfCDPK4, Kinase-Glo ATP depletion luminescence.
Sequence of Calcium-dependent protein kinase 4 (Plasmodium falciparum (isolate 3D7)) (Q8IBS5 whole entry, looked up): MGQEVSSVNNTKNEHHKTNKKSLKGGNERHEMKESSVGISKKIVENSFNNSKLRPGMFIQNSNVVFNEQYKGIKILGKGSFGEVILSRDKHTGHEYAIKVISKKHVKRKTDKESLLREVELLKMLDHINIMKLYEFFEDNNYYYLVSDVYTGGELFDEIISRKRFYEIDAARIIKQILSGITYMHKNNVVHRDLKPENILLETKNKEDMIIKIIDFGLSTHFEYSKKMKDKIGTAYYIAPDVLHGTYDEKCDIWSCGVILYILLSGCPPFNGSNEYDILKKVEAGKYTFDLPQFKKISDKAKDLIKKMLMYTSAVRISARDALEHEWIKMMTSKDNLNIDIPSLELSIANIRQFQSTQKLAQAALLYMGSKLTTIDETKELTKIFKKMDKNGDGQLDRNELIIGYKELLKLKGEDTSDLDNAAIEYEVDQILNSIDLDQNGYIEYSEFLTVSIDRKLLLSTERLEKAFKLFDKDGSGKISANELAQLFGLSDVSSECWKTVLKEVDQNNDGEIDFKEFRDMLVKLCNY

Sequence of L-lactate dehydrogenase (Plasmodium falciparum (isolate CDC / Honduras)) (Q27743 whole entry, looked up): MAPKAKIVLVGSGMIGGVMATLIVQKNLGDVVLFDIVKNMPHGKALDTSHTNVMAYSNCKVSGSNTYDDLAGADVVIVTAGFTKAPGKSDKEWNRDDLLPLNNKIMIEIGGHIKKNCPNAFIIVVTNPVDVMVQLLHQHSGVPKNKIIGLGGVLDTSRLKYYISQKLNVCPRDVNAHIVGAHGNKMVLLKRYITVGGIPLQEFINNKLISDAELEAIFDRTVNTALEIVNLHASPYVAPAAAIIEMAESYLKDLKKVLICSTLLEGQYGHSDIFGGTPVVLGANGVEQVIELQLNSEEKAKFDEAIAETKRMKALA
Sequence of Plasmodium falciparum protein kinase 6 (PK6, PF3D7_1337100) (Q8IDW1 1-305): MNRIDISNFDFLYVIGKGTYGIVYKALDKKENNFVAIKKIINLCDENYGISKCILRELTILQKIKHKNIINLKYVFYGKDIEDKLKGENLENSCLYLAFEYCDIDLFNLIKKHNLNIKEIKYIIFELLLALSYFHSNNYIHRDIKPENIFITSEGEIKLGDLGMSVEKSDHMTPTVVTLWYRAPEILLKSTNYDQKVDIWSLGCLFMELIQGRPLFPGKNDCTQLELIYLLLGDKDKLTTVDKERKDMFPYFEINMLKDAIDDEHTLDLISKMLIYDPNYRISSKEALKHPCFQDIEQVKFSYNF
Sequence of Protein kinase 7 (PK7), Plasmodium falciparum 3D7 (PF3D7_0213400) (Q7YTF7 1-343): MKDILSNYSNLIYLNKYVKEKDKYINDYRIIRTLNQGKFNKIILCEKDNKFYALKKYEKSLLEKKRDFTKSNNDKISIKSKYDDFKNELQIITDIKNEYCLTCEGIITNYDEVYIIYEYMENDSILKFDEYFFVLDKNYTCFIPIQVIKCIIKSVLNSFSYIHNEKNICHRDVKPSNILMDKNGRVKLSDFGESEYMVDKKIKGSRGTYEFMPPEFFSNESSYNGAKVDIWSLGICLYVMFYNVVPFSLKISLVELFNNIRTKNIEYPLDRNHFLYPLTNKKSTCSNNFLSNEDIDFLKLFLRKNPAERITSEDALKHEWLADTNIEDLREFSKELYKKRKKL
Sequence of Calcium-dependent protein kinase 1 (Plasmodium falciparum (isolate 3D7)) (P62344 whole entry, looked up): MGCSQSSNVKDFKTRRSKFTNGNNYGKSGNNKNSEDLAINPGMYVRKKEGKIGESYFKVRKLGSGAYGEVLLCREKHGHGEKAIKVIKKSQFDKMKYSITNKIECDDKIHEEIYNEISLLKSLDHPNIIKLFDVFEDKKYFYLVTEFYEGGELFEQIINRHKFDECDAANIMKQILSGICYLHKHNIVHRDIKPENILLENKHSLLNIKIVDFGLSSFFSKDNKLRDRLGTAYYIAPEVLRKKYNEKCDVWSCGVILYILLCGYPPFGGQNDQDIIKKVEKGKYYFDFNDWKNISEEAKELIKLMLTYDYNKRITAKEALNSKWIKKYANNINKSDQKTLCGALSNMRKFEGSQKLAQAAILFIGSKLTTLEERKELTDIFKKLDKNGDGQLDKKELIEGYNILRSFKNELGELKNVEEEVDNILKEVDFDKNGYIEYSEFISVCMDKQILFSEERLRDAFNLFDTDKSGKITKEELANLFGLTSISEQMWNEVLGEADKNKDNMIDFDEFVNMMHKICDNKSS

On to `Cc1cc(N[C@@H](Cc2ccccc2)C(=O)NCc2cccc(F)c2)nc(NCC2CCCCC2)n1`, for which the growth inhibition in assay [1] was 42%; in assay [4], 101% (active). Also, the results for the inhibition in assay [2] and in assay [3] were 43% and -2%, respectively. For the same molecule, the result in assay [5], in assay [6], in assay [7] and in assay [8] was inactive.
On to `CCN(CC)C(=NCCCCCCCCN=C(/N=C(/N)Nc1ccc(Cl)cc1)N(CC)CC)/N=C(/N)Nc1ccc(Cl)cc1`, for which the growth inhibition is 94% (active) in assay [1] and 99% (active) in assay [4]. Further, the inhibition – broadly, the drop in the measured response relative to a control, in per cent – in assay [2] was 10%; in assay [3], -3%. Moreover, the result in assay [5], in assay [6], in assay [7] and in assay [8] was inactive.
As for `NC1CCCN(Cc2cccc(-c3ccc(-c4nc5ccc(F)cc5[nH]4)cc3)c2)C1` (stereo not given), the growth inhibition in assay [1] was 99% (active); in assay [4] it was 101% (active). Also, the inhibition in assay [2] was 40%; in assay [3], -3%. Moreover, the result in assay [5], in assay [6], in assay [7] and in assay [8] was inactive.
Turning to `O=C(/C=C/C=C/c1ccccc1)NCCCCCN1CCC(c2c[nH]c3ccccc23)CC1`, the results for the growth inhibition in assay [1] and in assay [4] were 7% and 85% (active), respectively. In addition, the figures for the inhibition in assay [2] and in assay [3] were 28% and 4%, respectively. The outcome in assay [5], in assay [6], in assay [7] and in assay [8] was inactive.
As to `COc1cccc(CNC(=O)c2ccnc(-c3cccc(CN(C)C4CCN(C)CC4)c3)c2)c1`, the growth inhibition was 46% in assay [1] and 100% (active) in assay [4]. Further, the inhibition in assay [2] is 19%; in assay [3], -1%. In addition, the result in assay [5], in assay [6], in assay [7] and in assay [8] was inactive.
Regarding `COc1cc(Nc2ccnc3cc(-c4nccs4)ccc23)ccc1OCCCc1nc2ccccc2[nH]1`, the growth inhibition in assay [1] is 68% (active); in assay [4] it was 100% (active). Moreover, the inhibition in assay [2] is 100% (active); in assay [3], 5%. For the same molecule, the outcome in assay [5], in assay [6], in assay [7] and in assay [8] was inactive.
Consider `CCNc1cc(C)nc(Nc2ccccc2)n1`, for which the growth inhibition in assay [1] is 8%; in assay [4] it was 92% (active). Besides, the inhibition is 16% in assay [2] and -1% in assay [3]. Also, the outcome in assay [5], in assay [6], in assay [7] and in assay [8] was inactive.
`COc1ccc(CCNc2nc(NCCc3cnc[nH]3)nc(NCc3cccc4ccccc34)n2)cc1OC`: the growth inhibition in assay [1] is 16%; in assay [4], 98% (active). Also, the inhibition in assay [2] was 2%; in assay [3], 3%. For the same molecule, the result in assay [5], in assay [6], in assay [7] and in assay [8] was inactive.
Regarding `COc1ccc(CCN2CC[C@H](Nc3nc(-c4ccc(F)c(F)c4)nc4ccccc34)C2)cc1S(N)(=O)=O`, the results for the growth inhibition in assay [1] and in assay [4] were 64% (active) and 99% (active), respectively. The inhibition was 18% in assay [2] and -8% in assay [3]. The result in assay [5], in assay [6], in assay [7] and in assay [8] was inactive.
On to `COc1ccc(C=NNc2nc(-c3ccccc3)cc(=O)[nH]2)cc1OC`, for which the growth inhibition in assay [1] was 93% (active); in assay [4] it was 92% (active). Besides, the figures for the inhibition in assay [2] and in assay [3] were 22% and 4%, respectively. Further, the outcome in assay [5], in assay [6], in assay [7] and in assay [8] was inactive.
In the case of `CCN1CCC(N(Cc2ccc(-c3ccc(C(F)(F)F)cc3)cc2)C(=O)Cn2c(SCc3cccc(F)c3F)cc(=O)c3ccccc32)C1` (stereo not given), the results for the growth inhibition in assay [1] and in assay [4] were 91% (active) and 90% (active), respectively. For the same molecule, the results for the inhibition in assay [2] and in assay [3] were 42% and 5%, respectively. Also, the result in assay [5], in assay [6], in assay [7] and in assay [8] was inactive.
Turning to `COc1ccc2ncc(F)c([C@@H](O)CN3CCC(NCc4cc5c(cn4)OCS5)CC3)c2c1`, the growth inhibition is 98% (active) in assay [1] and 103% (active) in assay [4]. The inhibition in assay [2] was 16%; in assay [3], -2%. Moreover, the outcome in assay [5], in assay [6], in assay [7] and in assay [8] was inactive.
With `CCN(CCO)Cc1ccc(-c2ccc(NS(=O)(=O)c3cccc4cccnc34)cc2)cc1`, the growth inhibition in assay [1] is 16%; in assay [4], 92% (active). Moreover, the results for the inhibition in assay [2] and in assay [3] were 25% and 2%, respectively. Moreover, the result in assay [5], in assay [6], in assay [7] and in assay [8] was inactive.
As for `O=C(c1cc2nc3c(c(C(F)(F)F)n2n1)CCc1ccccc1-3)N1CCN2CCCC2C1` (stereo not given), the growth inhibition in assay [1] is 3%; in assay [4] it was 94% (active). The results for the inhibition in assay [2] and in assay [3] were -8% and 0%, respectively. For the same molecule, the outcome in assay [5], in assay [6], in assay [7] and in assay [8] was inactive.
Take `Cc1ccc(/C=C/C(=O)NCCCCCN2CCN(C(=O)Nc3ccc(Cl)c(C(F)(F)F)c3)CC2)cc1`: the growth inhibition was -3% in assay [1] and 93% (active) in assay [4]. For the same molecule, the inhibition in assay [2] was 10%; in assay [3], -2%. The result in assay [5], in assay [6], in assay [7] and in assay [8] was inactive.
`CC(CNC1CCN(CCn2c(=O)ccc3ccc(F)cc32)CC1)c1ccccc1` (stereo not given): the growth inhibition in assay [1] was 4%; in assay [4], 85% (active). Moreover, the inhibition is -12% in assay [2] and -1% in assay [3]. The outcome in assay [5], in assay [6], in assay [7] and in assay [8] was inactive.
For the molecule `CCNc1cc(C(=O)N[C@@H](Cc2ccccc2)[C@H](O)CNCc2ccc3c(c2)OCCO3)cc(N2CCCCS2(=O)=O)c1`, the growth inhibition in assay [1] is 45%; in assay [4], 95% (active). In addition, the inhibition in assay [2] and in assay [3] was -1% in each case. In addition, the outcome in assay [5], in assay [6], in assay [7] and in assay [8] was inactive.
On to `COc1ccc2nccc([C@@H](O)CN3CC[C@H](NCc4nc5c(cc4F)SCC(=O)N5)[C@H](F)C3)c2c1`, for which the growth inhibition in assay [1] is 49%; in assay [4], 95% (active). Moreover, the inhibition in assay [2] is 9%; in assay [3] it was -4%. Further, the outcome in assay [5], in assay [6], in assay [7] and in assay [8] was inactive.
As to `COc1ccc(CNc2ncc(-c3ccsc3)c(-c3nccs3)n2)cc1OC`, the growth inhibition is 69% (active) in assay [1] and 86% (active) in assay [4]. In addition, the values for the inhibition in assay [2] and in assay [3] were 10% and -1%, respectively. In addition, the result in assay [5], in assay [6], in assay [7] and in assay [8] was inactive.
For the molecule `O=C(NC1CCN(c2ccnc3cc(Cl)ccc23)C1)c1ccccc1F` (stereo not given), the growth inhibition in assay [1] is 71% (active); in assay [4], 101% (active). The figures for the inhibition in assay [2] and in assay [3] were 8% and 4%, respectively. In addition, the result in assay [5], in assay [6], in assay [7] and in assay [8] was inactive.
